Tested on: Fibrinogen (Alexa647-labelled)
Assay: fibrinogen binders on compound microarrays, profiling panel, artefact control for SMM control-protein annotation, biochemical, small-molecule microarray, 635/667 nm fluorescence (AID 1131);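 note: z-score merges 667 nm fluorescence with per-spot signal-to-noise over triplicate slides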
Conditions: fibrinogen-A647 binding fluorescence, higher = more signal

| Compound | composite z-score |
| --- | --- |
| C=CC[C@@H]1C=C[C@H](ON=C2c3cc(OC)ccc3O[C@H](c3cccc(OC)c3)[C@H]2O)[C@@H](CO)O1 | 0.352 |
| COCCOC(=O)N1C(=O)[C@@]2(c3cc(C#CCNC(N)=O)ccc31)[C@H](c1ccc(O)cc1)N1[C@H](c3ccccc3)[C@H](c3ccccc3)OC(=O)[C@H]1[C@@H]2C(=O)N1CCCCCCC1 | 0.606 |
| CC(C)(C)N1C(=O)[C@H]2[C@H]3[C@H](O)[C@H](O)CC(=NOCc4ccccc4)[C@@H]3CC[C@H]2C1=O | 0.921 |
| O=C1C[C@]2(c3ccc([N+](=O)[O-])cc3)C(=O)N(CCN3CCOCC3)c3cc(CO)ccc3[C@H]2N1CC12CC3CC(CC(C3)C1)C2 | -0.724 |
| CC[C@@H](c1ccccc1)n1c(=O)n2n(c1=O)[C@H]1[C@H](O)[C@@H]3O[C@@H]3C(=NOCC(C)C)[C@H]1CC2 | -0.203 |
| O=C1[C@H]2[C@H]3[C@H](O)[C@H](O)CC(=NO[C@@H]4O[C@H](CO)[C@@H](O)[C@H](O)[C@H]4O)[C@@H]3CC[C@H]2C(=O)N1Cc1ccc2c(c1)OCO2 | 0.78 |
| CC(C)=C1C(=O)C(c2ccccc2)=C2CN3C(=O)N(CCc4ccccc4)C(=O)[C@]3(Cc3ccc(F)cc3)[C@H]21 | -1.43 |
| CO[C@@H]1COC(=O)CCC[C@@H](C)[C@H](OC)COC(=O)[C@H](Cc2ccccc2)NC(=O)CC=C[C@H]1C | -0.876 |
| Cc1ccc(F)cc1S(=O)(=O)N[C@@H]1CCN(Cc2ccc(CC(C)C)cc2)C1 | 0.129 |
| CC(C)[Si]1(C(C)C)O[C@@H](c2ccccc2)c2cc(C3CC3)nc(-c3ccccc3)c21 | 0.412 |
| COC(=O)[C@@]1(Cc2ccc(F)cc2)[C@H]2c3cc(C(=O)N(C)C)n(Cc4ccc(OC)c(OC)c4)c3C[C@H]2CN1C(=O)c1ccccc1 | 0.661 |
| CCOC(=O)CCN1C(=O)[C@H]2[C@H]3[C@H](O)C=CC(=O)[C@@H]3CC[C@H]2C1=O | 0.11 |
| C[C@H](c1ccccc1)N1C(=O)[C@H]2[C@@H]3C(=CC[C@H]2C1=O)C(=O)[C@H]1O[C@H]1[C@H]3O | 0.367 |
| CS(=O)(=O)CCOC(=O)C1=CC(CCCO)=CC(c2cccs2)N(Cc2cccc(OC(F)(F)F)c2)C=C1C(=O)OCCS(C)(=O)=O (stereo unspecified) | 0.579 |
| O=C1[C@H]2[C@H]3[C@H](O)[C@H](O)CC(=NO[C@@H]4O[C@H](CO)[C@@H](O)[C@H](O)[C@H]4O)[C@H]3CC[C@H]2C(=O)N1Cc1ccc2c(c1)OCO2 | 0.762 |
| Cc1cc2c(nc1C)CCCN2CC(C)ON=C1[C@H]2CCn3c(=O)n(-c4ccccc4)c(=O)n3[C@H]2[C@H](O)[C@@H]2O[C@H]12 (stereo partly specified) | 0.342 |
| Cc1cc(C)c(-c2cc([C@H](C)ON=C3[C@H]4CCn5c(=O)n(-c6ccccc6)c(=O)n5[C@H]4[C@H](O)[C@@H]4O[C@H]34)on2)c(C)c1 | 0.382 |
| COc1ccc([Si](C)(C)[C@@H]2[C@@H](CCO)O[C@]3(C(=O)N(Cc4ccc(NC(C)=O)cc4)c4ccccc43)[C@H]2C)cc1 | 0.963 |

| Compound | composite z-score |
| --- | --- |
| c1ccc(C2NCCc3c2[nH]c2ccccc32)cc1 (stereo unspecified) | -1.82 |
| CC(=O)C[C@H](O)[C@@H](NC(=O)OC(C)(C)C)C(C)C | -0.454 |
| CO[C@H]1O[C@H](CO)[C@@H](OC(=O)Nc2ccc(C#N)cc2)[C@H](OC(=O)c2cc3ccccc3[nH]2)[C@H]1OC(=O)c1cc2ccccc2[nH]1 | 0.787 |
| CO[C@@H]1COC(=O)[C@@H]2CCCN2C(=O)[C@@H](C)COC(=O)[C@H](COCc2ccccc2)NC(=O)CC=C[C@H]1C | 0.385 |
| COc1ccc(O[C@H]2C=C[C@@H](c3ccccc3)O[C@@H]2COC(=O)CCC(C)=NO[C@H](C)c2cn([C@@H]3COC[C@H]3O)nn2)cc1 | 0.517 |
| CC(CCC(=O)OC[C@H]1O[C@H](C#Cc2ccccc2)C=C[C@@H]1Oc1ccc(C)cc1)=NO[C@@H](C)c1cn([C@H](CO)Cc2ccccc2)nn1 | 0.716 |
| CO[C@H]1COC(=O)[C@H](C)COC(=O)CC=C[C@@H](C)[C@H](OC)COC(=O)CC=C[C@@H]1C | -0.217 |
| CCc1cccc(NC(=O)O[C@H]2[C@H](OC(=O)Nc3ccc4c(c3)OCO4)[C@@H](OC(=O)Nc3ccc4c(c3)OCO4)[C@@H](OC)O[C@@H]2CO)c1 | 0.992 |
| CCOC(=O)C[C@H]1[C@H](OC(=O)c2cc3ccccc3oc2=O)[C@@H](NC(=O)c2ccc3ccccc3n2)c2cc(OCCCO)ccc2N1C(=O)c1ccccc1 | 0.584 |
| CCN1C(=O)[C@H]2[C@H]3[C@H](O)[C@H](O)CC(=NOCC=C(C)CCC=C(C)C)[C@H]3CC[C@H]2C1=O | 0.0065 |
| O=C1[C@H]2[C@H]3[C@H](O)[C@H](O)CC(=NOCc4ccccc4)[C@@H]3CC[C@H]2C(=O)N1C1CCCCC1 | -0.303 |
| CC(C)=CCCC(C)=CCON=C1[C@H]2CCn3c(=O)n(Cc4cc5c(cc4Cl)OCO5)c(=O)n3[C@H]2[C@H](O)[C@@H]2O[C@H]12 | 0.544 |
| CCCNC(=O)OC[C@H]1O[C@H](CCON=C[C@@H](OC)[C@H](C)C=CCC(=O)OC)C=C[C@@H]1Oc1ccc(OC)cc1 | 0.325 |
| COC(=O)[C@H](C)NC(=O)[C@@H](C)CO | 0.941 |
| C=CCOC(=O)[C@H]1[C@@H]2C(=O)O[C@@H](c3ccccc3)[C@@H](c3ccccc3)N2[C@@H](c2ccc(OCCOC(=O)[C@H]3C[C@H]4C(=O)N5CCC[C@H]5C(=O)N4[C@H]3c3cccc(OCCO)c3)cc2)[C@]12C(=O)Nc1ccc(I)cc12 | 0.97 |
| CCCCC(=C=CC[C@H](O)c1ccccc1OCCO)C[C@H](O)COCc1ccccc1 | -0.256 |
| COc1ccc(-c2ccc3c(n2)CCCN3CC(O)CN2CCCc3nc(C)c(C)cc32)cc1 (stereo unspecified) | 0.733 |
| C[C@H]1Cc2c(-c3ccccc3)nc3c(c2CO1)CN(CCOc1ccccc1)CC3 | 0.728 |

— PubChem BioAssay
